# Compound activity from PubChem BioAssay.
# TPT1 inh – inhibitors of Candida albicans tRNA 2'-phosphotransferase TPT1. inhibition, % at 5 µM. AID 1962. recombinant caTPT1, FP RNA substrate dephosphorylation. 300,000 tested, 0.81% active;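 active = inhibition above the mean of all tested compounds plus 3 SD, set per screening campaign, cut at about 24% in these data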;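 note: plate controls were DMSO alone for no effect and ferristatin control at 100 nM for full effect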
# IDE cell activ – IDE (human) activation, cell-based; P14735; HEK cells, FAbeta-B cleavage, fluorescence polarization; 0% vehicle, 100% cell-free pure enzyme wells; activation, % at 5.96 µM; 340,000 tested, 0.073% active; AID 493087;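 active = activation above the mean of all tested compounds plus 3 SD, set per screening campaign, cut at about 17% in these data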
# IDE inh – inhibitors of human insulin-degrading enzyme in cells. P14735. HEK cells, FAbetaB cleavage, fluorescence polarization. inhibition, % at 5.59 µM. 320,000 tested, 0.41% active. AID 434962;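 active = percent inhibition above the average of all tested compounds plus 3 SD, set per screening campaign, cut at about 16% in these data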;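 note: IDE supplied by intact live HEK cells; FP after avidin binding of uncleaved biotin substrate so inhibition keeps polarization high; 0% = DMSO wells and 100% = 60 µM reference IDE inhibitor Ii1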
# Rpn11 block – blocks the human proteasome subunit Rpn11; human 26S proteasome, Ub4-pepOG fluorescence polarization; 20S core pre-blocked with epoxomicin; O00487; 360,000 tested, 0.59% active; inhibition, % at 20 µM;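 active = inhibition at 20 µM, scaled to each plate's controls, above about 33%, limit read from the data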
# Target sequence (O00487 whole entry, looked up): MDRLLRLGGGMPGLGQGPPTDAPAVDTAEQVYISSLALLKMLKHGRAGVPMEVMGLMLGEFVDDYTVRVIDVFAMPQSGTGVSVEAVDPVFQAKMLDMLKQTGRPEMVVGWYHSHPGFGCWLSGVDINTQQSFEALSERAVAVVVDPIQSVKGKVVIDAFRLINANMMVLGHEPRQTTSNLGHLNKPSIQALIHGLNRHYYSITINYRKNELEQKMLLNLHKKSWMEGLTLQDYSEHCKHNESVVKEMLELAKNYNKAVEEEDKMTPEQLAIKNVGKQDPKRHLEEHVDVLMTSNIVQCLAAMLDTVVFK
# Rin1-Abl PPI inh – human Rin1-Abl interaction inhibition; 360,000 tested, 0.4% active; TR-FRET Rin1/Abl binding, biochemical; inhibition, % at 7.35 µM; in the data active = inhibition above about 5%, passing the limit was not always enough
# Calb FLC – C. albicans growth modulation with fluconazole; C. albicans CaCi-2 (fluconazole-resistant clinical isolate) + fluconazole, Alamar Blue growth, 48 h; growth inhibition, % (test concentration not listed); 300,000 tested, 0.57% active;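 active = growth inhibition above about 58% in most replicates, limit read from the data, passing the limit was not always enough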;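 note: all wells also contain fluconazole at 8 µg/ml as a sub-toxic cotreatment; 0% = median of DMSO wells and 100% = median of geldanamycin control wells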
# Numbers without * were called inactive; . = not tested or not shown; + = active, no number. Shown are actives, neighbours in structure and some others; about 2.3% of the full set was active somewhere.
SMILES,TPT1 inh,IDE cell activ,IDE inh,Rpn11 block,Rin1-Abl PPI inh,Calb FLC
CC(C)COC(=O)n1c(SCC(N)=O)nc2ccccc21,-2,6,-3,-8,0,2
COc1ccccc1C(=O)NC(CCSC)C(=O)NCCCSc1ccccc1 (configuration not stated),0,1,0,-5,0,5
CCCN1C(=O)/C(=C/c2ccc(OCC(=O)OCC)cc2)NC1=S,.,5,.,-1,2,50
Cc1ccc(C(=O)NC(=O)OCCn2c(C)cnc2[N+](=O)[O-])cc1,2,4,-2,-4,6,88*
COC(=O)c1cccc(Nc2nc(-c3ccncc3)nc3ccccc23)c1,-6,2,-1,3,0,0
Cn1cncc1C#Cc1c(C=O)[nH]c2ccccc12,.,-1,4,9,2,.
O=C(CSc1nc(-c2ccc(F)cc2)nc2c1Cc1ccccc1O2)Nc1ccc(C(=O)O)cc1,.,-1,.,163*,3,.
N#C/C(=C(/O)COC(=O)c1ccccc1O)c1nc2ccccc2s1,8,-6,-4,22,1,83*
CCC1CCCCN1C(=O)NC(=O)c1ccccc1 (configuration not stated),-3,-2,4,-4,-1,0
CCc1ccc(N2CC(C(=O)N/N=C/c3ccccc3OC)CC2=O)cc1 (configuration not stated),0,5,-4,9,4,-4
O=c1c2ccccc2nc(/C=C/c2ccc([N+](=O)[O-])o2)n1CCCO,21,-4,3,.,-6,108*
Cc1onc(-c2ccccc2Cl)c1C(=O)Nc1sc2c(c1C#N)CCC2,5,4,-5,33,-6,77*
CCOC(=O)C1=C(c2ccccc2)NC(N)=NC1c1ccc(OCc2ccc(Cl)cc2)c(OC)c1 (configuration not stated),2,19*,2,12,-2,-6
COc1ccc(CCNc2ncnc3sc(C)cc23)cc1OC,.,-1,.,-2,1,107*
CCC(C)(C)c1ccc(OCCCC[n+]2ccc(C)cc2)c(C(C)(C)CC)c1,0,.,-3,.,.,94*
O=C(/C=C/c1ccc([N+](=O)[O-])cc1)c1ccco1,-1,0,0,-9,2,5
CCN(Cc1ccccc1)C(=O)Cn1c(=O)n(CCC(=O)N2CCCCC2)c(=O)c2sccc21,-2,3,2,-3,1,-4
CCCC(CCC)C(=O)Nc1ccc2c(c1)N(C(=O)CCN1CCN(C)CC1)c1ccccc1CC2,-3,8,0,2,2,-9
CC(/C=C/c1ccco1)=N\NC(=O)CNc1ccc2ccccc2c1,1,-3,1,-2,1,116*
Cc1cc(C)cc(OCC(=O)NNC(=S)NC(=O)C2CC2)c1,-2,5,-5,4,3,119*
CC(=O)Nc1ccc(N2S(=O)(=O)c3ccccc3S2(=O)=O)cc1,2,20*,0,0,-1,.
CCc1ccc(NC(=O)/C(C#N)=C/c2cc3ccc(C)cc3nc2N2CCOCC2)cc1,7,1,2,.,2,-1
O=C(c1ccccc1)C1(c2ccccc2)OC1c1ccccc1 (configuration not stated),.,-1,.,-2,1,.
O=C(O)c1ccccc1C(=O)NNc1ccc(F)cc1,-2,0,-1,2,-1,102*
O=C(CS)Nc1ccc2ccccc2c1,0,-13,17*,5,-1,-5
